# Test results reported in PubChem BioAssay.
# Activity calls are given as the source filed them.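 How the source made its calls: active means compounds killing one labelled cell type while sparing the other, by normalised counts and ratio limits, not self-fluorescent; inactive means the rest.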
# Assay: EMT-state selective cytotoxicity in co-culture – imaging, PC-3E GFP, TEM4-18 mCherry, primary screen (AID 1345086);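 further: cells exposed to compound for 72 h before imaging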;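 on red/green cell ratio (normalised): normalised mesenchymal count divided by normalised epithelial count so high means epithelial killing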
# Conditions: PC-3E GFP / TEM4-18 mCherry co-culture, imaging cell counts, at 1 µM; for red/green cell ratio (normalised): actives lie on both sides, counts scaled to control wells, 1 = unselective
# [1] = measured here: epithelial PC-3E GFP cell survival
# [2] = measured here: mesenchymal TEM4-18 mCherry cell survival
SMILES,red/green cell ratio (normalised),normalised cell number [1],normalised cell number [2]
CC(=O)O[C@@H]1C[C@@]2(C)C(CC[C@@H]2C(C)=O)C2CCC3=CC(=O)CC[C@]3(C)C21 (stereo not given in full),1.08 (inactive),0.87,0.94
C=C1C2=C(C(=O)N1OC)[C@H](O)[C@](C)(O)[C@H](CCCCC)O2,1.13 (inactive),1.01,1.15
CC(CCC(=O)O)[C@H]1CCC2C3CC[C@@H]4CCCC[C@]4(C)C3CC[C@@]21C (stereo not given in full),0.93 (inactive),1.12,1.04
COc1ccc(-c2cc(=O)c3c(O)c(OC)c(O[C@H]4O[C@H](CO[C@@H]5O[C@@H](C)[C@H](O)[C@@H](O)[C@H]5O)[C@@H](O)[C@H](O)[C@H]4O)cc3o2)cc1,0.98 (inactive),1.05,1.03
CC12CCC3C(CC3(C)C)C3(C1)OC(=O)CC(C(=O)O)C3CC2 (stereo not given),0.86 (inactive),1.03,0.88
CC(C)[C@H]1COC(=O)N1C(=O)CC(C)N1C(=S)OC[C@H]1c1ccccc1 (stereo not given in full),1.05 (inactive),1.07,1.12
O=C(O)CNC(=O)c1ccc([C@H](O)c2ccccc2)cn1,0.86 (inactive),1.15,0.99
O=C(O)CCCCCCCC(O)C(O)CCCCCCO (stereo not given),1.02 (inactive),1.11,1.13
O=C(/C=C/c1ccccc1)O[C@H]1C[C@@H](O)[C@]2(O)C=CO[C@@H](O[C@@H]3O[C@H](CO)[C@@H](O)[C@H](O)[C@H]3O)C12 (stereo not given in full),1.09 (inactive),0.87,0.95
C[C@H]1OC(n2cc(F)c(=O)[nH]c2=O)C(O)[C@@H]1O (stereo not given in full),0.91 (inactive),1.27,1.16
CC1(C)C(C(=O)O)N2C(=O)C[C@H]2S1(=O)=O (stereo not given in full),0.69 (inactive),1.22,0.84
COC(=O)C1O[C@H](OCc2ccccc2)[C@@H](OC(=O)c2ccccc2)[C@@H](OC(=O)c2ccccc2)C1O (stereo not given in full),1.02 (inactive),1.18,1.2
CC(=O)O[C@@H]1CC2C(C)(C)[C@H](O)C[C@H](O)[C@]2(C)C2CC[C@@]3(C)[C@H](c4ccoc4)OC(=O)[C@H]4O[C@]43[C@@]21C (stereo not given in full),1.01 (inactive),1.01,1.03
COCC1O[C@@H](OC)[C@@H](OCc2ccccc2)[C@@H](OCc2ccccc2)C1O (stereo not given in full),0.86 (inactive),1.18,1.01
COC(=O)C[C@H]1C2(C)CC34OC5(C)O[C@]6(C7/C(=C(/O)C(C)C)C(=O)O[C@@H](c8ccoc8)[C@]7(C)C(OC(C)=O)[C@@H](OC(C)=O)[C@]6(O5)C13C)[C@H](OC(C)=O)[C@@]4(O)C2OC(=O)C(C)C (stereo not given in full),1.02 (inactive),1.08,1.1
CCCC1=CC(=O)[C@H](O)[C@H]1O,1.01 (inactive),1.02,1.02
COc1c(O)cc2c(c1O)C(=O)O[C@@H](C)[C@@H]2O,1 (inactive),1.01,1.02
C[C@H]1C(=O)CCC2[C@]3(C)CC[C@@]4(C)C5CC(C)(C)CC[C@]5(C)CC[C@]4(C)C3CC[C@@]21C (stereo not given in full),1.06 (inactive),1.06,1.13

SMILES,red/green cell ratio (normalised),normalised cell number [1],normalised cell number [2]
Nc1nc2ncc(CNc3ccc(C(=O)NC(CCC(=O)O)C(=O)O)cc3)nc2c(=O)[nH]1 (stereo not given),1.18 (inactive),1.04,1.23
O=c1c(O)c(-c2ccccc2)oc2cc(O)cc(O)c12,0.9 (inactive),1.07,0.96
C=C1C/C=C(\C)CC[C@@H]2[C@@H]1CC2(C)C,1.09 (inactive),0.98,1.07
CO[C@H]1CC(O[C@@H]2/C(C)=C/C[C@@H]3C[C@@H](C[C@]4(C=C[C@H](C)[C@@H](C5CCCCC5)O4)O3)OC(=O)[C@@H]3C=C(C)[C@@H](O)C4OC/C(=C\C=C\[C@@H]2C)[C@]43O)O[C@@H](C)C1O[C@H]1C[C@H](OC)[C@@H](O)[C@H](C)O1 (stereo not given in full),1.04 (inactive),1.06,1.1
C=C1C[C@]23C[C@@]1(O)CC[C@H]2[C@@]12C=C[C@H](O)[C@](C)(C(=O)O1)[C@H]2[C@@H]3C(=O)O,1.1 (inactive),0.93,1.02
COc1cc(OC)c2c(c1C)C(C)(O)COC2=O (stereo not given),0.9 (inactive),1.14,1.02
CCN(Cc1cccc(S(=O)(=O)O)c1)c1cccc(C(=C2C=CC(=[N+](CC)Cc3cccc(S(=O)(=O)O)c3)C=C2)c2ccc(O)cc2S(=O)(=O)[O-])c1,0.88 (inactive),1.26,1.11
CC(C)CCCC(C)[C@H]1CCC2C3C=CC4=CC(=O)CC[C@]4(C)C3CC[C@@]21C (stereo not given in full),0.99 (inactive),0.94,0.93
C[C@]12CCc3occc3C1CC[C@@]13C[C@@H](CCC12)[C@@](O)(CO)C3 (stereo not given in full),1.12 (inactive),0.94,1.06
COC(=O)c1c[nH]c2c(OC)c(F)c(F)cc2c1=O,1.14 (inactive),1.06,1.21
C=CC(C)(C)c1cc(O)ccc1OC1OC(CO)C(O)C(O)C1O (stereo not given),1.01 (inactive),0.93,0.94
C[C@@H](O)[C@H]1C(=O)N2C(C(=O)O)=C(SC3CN[C@H](C(=O)N(C)C)C3)[C@H](C)[C@H]12 (stereo not given in full),1.01 (inactive),0.98,0.99
C[C@@H]1C[C@H](O)[C@@H](O)CO1,0.94 (inactive),1.12,1.05
C=C1C(=O)O[C@@H]2C(=O)O[C@@H](CCCCCCCC)[C@H]12,0.86 (inactive),1.04,0.89
CNC1C(O[C@@H]2OC(CO)C(N)[C@H](O)C2O)OC2CC(N)[C@@H](OC3C(N)C[C@@H](N)C(O)[C@H]3O)OC2C1O (stereo not given in full),1.2 (inactive),0.92,1.1
C=C1CC[C@@]2(C)[C@H](C)CC[C@H](O)[C@@]2(CCC=C(C)C)[C@@H]1Cc1c[nH]c2ccccc12,0.97 (inactive),0.88,0.85
[N-]=[N+]=NC1[C@@H](O)C2OC(c3ccccc3)OCC2O[C@@H]1Sc1ccccc1 (stereo not given in full),1.1 (inactive),0.95,1.04
